Sampled rows, rich in hits. Any-hit rate of the full collection: about 6.8%.
Pf Dd2 inh = blocks growth of Plasmodium falciparum Dd2 parasites; P. falciparum Dd2 growth, SYBR Green, 72 h; stronger effect = lower value; activity change, % at 10 µM; 94,000 compounds, 2.3% hits; in the data active = activity change below about -80%; inconclusive = no clear call, values can overlap the other calls
T cruzi growth-1 = T. cruzi proliferation inhibition; inhibition, % at 8.34 µM; T. cruzi beta-gal in NIH3T3, GalScreen luminescence, 90 h; 77,000 compounds, 5.9% hits;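 active = mean inhibition above about 93%, with at least 55% of replicates each passing it, limit read from the data, passing the limit was not always enough; inconclusive = only one of those two conditions holds; inactive = neither condition holds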
C diff HTS = inhibitors of Clostridium difficile growth. Clostridium difficile clinical isolate growth, OD600, 24 h; stronger effect = lower value. growth activity, negative = inhibition, % at 16 µg/mL (by protocol). 86,000 compounds, 0.25% hits;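 active = mean growth activity at or below -80% and every replicate also at or below -80%; inconclusive = mean at or below -80% but some replicate above -80%; inactive = mean growth activity above -80%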;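 also: 0% = DMSO wells and -100% = levofloxacin 16 µg/mL wells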
T cruzi growth-2 = Trypanosoma cruzi proliferation inhibition | 5,600 compounds, 72% hits | inhibition, % at 8.35 µM | T. cruzi beta-gal in NIH3T3, GalScreen luminescence, 90 h | AID 651739 | shares compounds with T cruzi growth-1;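 active = mean replicate inhibition above about 95% and at least 55% of replicates individually reaching it, limit read from the data; inconclusive = only one of the two criteria is met; inactive = neither criterion is met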
T cruzi growth-3 = inhibitors of T. cruzi proliferation. AID 651740. 5,600 compounds, 21% hits. shares compounds with T cruzi growth-1. inhibition, % at 2.09 µM. T. cruzi beta-gal in NIH3T3, GalScreen luminescence, 90 h;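 active = mean inhibition above about 95%, with at least 55% of replicates also reaching it, limit read from the data; inconclusive = meets just one of the two conditions; inactive = meets neither condition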;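 also: plate controls were neutral control median for no effect and positive control median for full effect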
3T3 cytotox = kills mouse NIH/3T3 fibroblasts. shares compounds with T cruzi growth-1. NIH/3T3 viability, CellTiter-Glo ATP luminescence, 90 h. cytotoxicity (signal decrease), % at 8.35 µM. 5,600 compounds, 14% hits;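 active = mean signal decrease across replicates above about 35% based on untreated-well scatter, with enough replicates individually passing, limit read from the data; inconclusive = no rule stated though some were filed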;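 also: 0% = median of neutral control wells and 100% = median of positive control wells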
3T3 cytotox 2 = NIH/3T3 (mouse) viability loss; 5,600 compounds, 56% hits; inhibition, % at 24.9 µM; AID 651744; NIH/3T3 viability, CellTiter-Glo ATP luminescence, 90 h; shares compounds with T cruzi growth-1;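 active = mean loss of cell viability signal at or above a set limit, and enough replicates individually reaching it; inconclusive = meets only the mean limit or only the replicate share; inactive = meets neither condition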;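 also: 0% = median of neutral control wells and 100% = median of positive control wells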
* marks the source's active call; other numbers are inactive results; ? = inconclusive; nt = no result given; + = active, no number.

SMILES	Pf Dd2 inh	T cruzi growth-1	C diff HTS	T cruzi growth-2	T cruzi growth-3	3T3 cytotox	3T3 cytotox 2
C[C@@H]1CN([C@H](C)CO)C(=O)c2cc(C#Cc3cccnc3)cnc2O[C@@H]1CN(C)C(=O)CC1CC1	-36	67	-8	nt	nt	nt	nt
C[C@H]1CN([C@@H](C)CO)S(=O)(=O)c2ccc(C3=CCCC3)cc2O[C@H]1CN(C)S(=O)(=O)c1cn(C)cn1	31	-88	0	nt	nt	nt	nt
Cc1ccccc1-c1ccc([C@H]2[C@H](CO)N3CCCCN(C(=O)CN4CCOCC4)C[C@@H]23)cc1	-4	102*	-9	87	70	14	23
OC[C@@H]1[C@H](c2ccc(-c3ccc(F)cc3)cc2)[C@@H]2CN(Cc3ccncc3)CCCCN12	-21	98*	3	106*	45	37*	103*
O=C(Cc1ccncc1)N1CC[C@@H]2[C@H]1c1cc(-c3cccc(F)c3)ccc1N[C@@H]2CO	-71	118*	-3	107*	75	6	25
CC=Cc1ccc2n(c1=O)C[C@H]1[C@H](CO)[C@@H](C(=O)NCc3ccccn3)[C@@H]2N1C (mixture of isomers)	nt	+	-2	-18	33	-3	-14
CC(C)C#Cc1ccc2c(c1)O[C@@H](CN(C)C(=O)c1cccc(F)c1)[C@H](C)CN([C@@H](C)CO)S2(=O)=O	-64	107*	13	110*	27	27	60*
COc1cccc(-c2ccc3c(c2)O[C@H](CN(C)C(=O)c2ccccc2F)[C@H](C)CN([C@H](C)CO)S3(=O)=O)c1	-50	108*	-4	105*	77	45*	74*
C[C@@H]1CN([C@H](C)CO)S(=O)(=O)c2ccc(-c3ccccc3)cc2O[C@H]1CN(C)C(=O)c1ccccc1F	-62	53	-1	nt	nt	nt	nt
CCCNC(=O)N1[C@H](CO)[C@@H](c2ccccc2-c2cccc(C)c2)[C@@H]1C#N	3	nt	41	nt	nt	nt	nt
COc1cccc(CN2CC3(CCN(CC4CCOCC4)CC3)c3c([nH]c4cc(OC)ccc34)[C@@H]2CO)c1	-17	nt	4	nt	nt	nt	nt
C[C@H](CO)N1C[C@H](C)[C@H](CN(C)CC2CC2)OCCCC[C@H](C)Oc2ccc(NC(=O)C3CCCCC3)cc2C1=O	-73	nt	11	nt	nt	nt	nt
C[C@@H]1CCCCO[C@@H](CN(C)C(=O)Nc2ccc(C(F)(F)F)cc2)[C@@H](C)CN([C@H](C)CO)C(=O)c2cc(NC(=O)Cc3ccccc3)ccc2O1	-5	?	-4	108*	35	6	19
O=[N+]([O-])c1ccccc1/C=C/c1ccncc1	nt	nt	-24	nt	nt	nt	nt
C[C@H]1CN([C@@H](C)CO)C(=O)Cc2cc(NC(=O)Nc3ccc4c(c3)OCO4)ccc2O[C@@H]1CN(C)C(=O)Nc1cccc2ccccc12	14	4	-2	nt	nt	nt	nt
CCCNC(=O)[C@H]1[C@H](CO)[C@H]2Cn3c(cccc3=O)[C@@H]1N2C(=O)C1CCCC1	6	45	13	nt	nt	nt	nt
COc1ccc(C#Cc2ccc([C@@H]3[C@H]4CN(C(=O)c5ccncc5)CCCCN4[C@H]3CO)cc2)cc1	-27	89	-2	nt	nt	nt	nt
CCc1cnc(N2[C@H](CO)[C@@H](c3ccc(C4=CCCC4)cc3)[C@@H]2C#N)s1	-9	83	16	nt	nt	nt	nt
COc1cccc(-c2ccc3c(c2)O[C@H](CN(C)C(=O)C2CCCCC2)[C@H](C)CN([C@H](C)CO)S3(=O)=O)c1	-18	115*	-1	106*	98*	44*	87*
Cc1noc(C)c1S(=O)(=O)N(C)C[C@@H]1Oc2ccc(NS(C)(=O)=O)cc2CC(=O)N([C@H](C)CO)C[C@H]1C	-3	8	-1	nt	nt	nt	nt
O=C(C[C@H]1CC[C@@H]2[C@H](COC[C@H](O)CN2Cc2nccs2)O1)NCc1ccc(-c2ccccc2)cc1	-9	42	nt	nt	nt	nt	nt
Cc1noc(C)c1S(=O)(=O)N(C)C[C@@H]1OCCCC[C@@H](C)Oc2ccc(NC(=O)Nc3ccc(C(F)(F)F)cc3)cc2C(=O)N([C@@H](C)CO)C[C@@H]1C	-15	86	20	nt	nt	nt	nt
C[C@@H]1CN([C@@H](C)CO)S(=O)(=O)c2ccc(-c3ccccc3F)cc2O[C@H]1CN(C)Cc1ccncc1	-38	116*	-4	88	97*	65*	101*
O=C([C@@H]1[C@@H](CO)[C@@H]2Cn3c(ccc(C4=CCCC4)c3=O)[C@@H]2N1CC1CC1)N1CCCCC1	nt	57	-3	nt	nt	nt	nt
CC(C)NC(=O)N(C)C[C@@H]1OCCCC[C@H](C)Oc2ccc(NC(=O)Nc3cccc4ccccc34)cc2C(=O)N([C@H](C)CO)C[C@@H]1C	37	nt	-9	nt	nt	nt	nt
SMILES	Pf Dd2 inh	T cruzi growth-1	C diff HTS	T cruzi growth-2	T cruzi growth-3	3T3 cytotox	3T3 cytotox 2
C[C@@H]1CN([C@@H](C)CO)C(=O)c2cc(NC(=O)Cn3cnnn3)ccc2O[C@H]1CN(C)Cc1ccccc1	2	2	-4	nt	nt	nt	nt
C[C@@H]1CN([C@H](C)CO)C(=O)c2cc(NC(=O)Nc3ccc(F)cc3)ccc2O[C@@H](C)CCCCO[C@H]1CN(C)C	2	40	-1	nt	nt	nt	nt
Cc1ccc(S(=O)(=O)N2CC[C@@H]3[C@@H](CO)Nc4ccc(C#Cc5ccccc5F)cc4[C@@H]32)cc1	-4	102*	-17	97*	102*	31	10
Cc1noc(C)c1S(=O)(=O)N(C)C[C@H]1OCCCC[C@H](C)Oc2ccc(NC(=O)Nc3ccc(C(F)(F)F)cc3)cc2C(=O)N([C@H](C)CO)C[C@H]1C	-76	96	13	nt	nt	nt	nt
C[C@@H]1CN([C@@H](C)CO)C(=O)c2cc(NS(=O)(=O)c3ccc(F)cc3)ccc2O[C@@H](C)CCCCO[C@@H]1CN(C)C(=O)Nc1cccc2ccccc12	-86*	101*	-1	104*	55	21	18
N#Cc1cccc(-c2ccc([C@@H]3[C@@H](CO)N4CCCCN(Cc5ccccc5F)C[C@H]34)cc2)c1	-28	58	22	nt	nt	nt	nt
C[C@@H]1CN([C@@H](C)CO)C(=O)c2cc(C3=CCCC3)cnc2O[C@@H]1CN(C)C(=O)C1CCC1	0	57	2	nt	nt	nt	nt
C[C@@H]1CN([C@H](C)CO)S(=O)(=O)c2ccc(-c3ccncc3)cc2O[C@@H]1CN(C)C	16	19	2	nt	nt	nt	nt
C[C@@H]1CN([C@@H](C)CO)C(=O)c2c(c3ccccc3n2C)-c2ccccc2CO[C@H]1CN(C)Cc1ccc(C(=O)O)cc1	19	-120	nt	nt	nt	nt	nt

Bioassay records (PubChem)
